Reference: PubChem BioAssay (NCATS)
Records with an inconclusive call do not appear. The source made the active and inactive calls. The call rests on the fitted dose curve; in most records, active means well fitted curve in the direction sought with a large enough effect; inconclusive means small, poorly fitted or top-dose-only effect, or another doubt; inactive means no such curve, though single readings can be large; an effect the other way counts as inactive or inconclusive.

Tests used:
[1] = system: CRL-7250; assay: Cytotoxic Profiling of Annotated Libraries Using Quantitative High-Throughput Screening (AID 1296008); conditions: Five cell lines viability, CellTiter-Glo ATP luminescence, 48-72 h; max response: stronger effect = lower value; further: nearly all actives have a fitted effect of over 60% in size; on max response: on the % scale 0 is the no-effect control and ±100 the full control effect
Method in brief: (§1)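 Cytotoxicity was measured as CellTiter-Glo ATP luminescence, read after 10 min at room temperature. Compound treatment of the cells lasted 48 or 72 hr at 37 degrees Celsius in a qHTS format.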

[2] = system: HEK293; assay: as above; conditions: Five cell lines viability, CellTiter-Glo ATP luminescence, 48-72 h; max response: stronger effect = lower value
Method in brief: as §1

[3] = system: HaCat; assay: as above; conditions: Five cell lines viability, CellTiter-Glo ATP luminescence, 48-72 h; max response: stronger effect = lower value
Method in brief: as §1

[4] = system: KB-3-1; assay: as above; conditions: Five cell lines viability, CellTiter-Glo ATP luminescence, 48-72 h; max response: stronger effect = lower value
Method in brief: as §1

[5] = system: NIH3T3; assay: as above; conditions: Five cell lines viability, CellTiter-Glo ATP luminescence, 48-72 h; max response: stronger effect = lower value
Method in brief: as §1

[6] = system: HACAT; assay: qHTS assay to identify novel small-molecules to repurpose for Merkel cell carcinoma treatment (AID 1296009); conditions: MCC and control cell lines, CellTiter-Glo viability, 72 h; at 44.8 µM (top of the series) unless noted; further: nearly all actives have a fitted effect of over 60% in size
Method in brief: (§2)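 Cell viability, measured as CellTiter-Glo luminescence, was normalized between DMSO and no-cell wells. The cells had been exposed to 8- or 11-point compound dilutions for 72 hr at 37 degree celsius.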

[7] = system: NIH3T3; assay: as above; conditions: MCC and control cell lines, CellTiter-Glo viability, 72 h; at 44.8 µM (top of the series) unless noted
Method in brief: as §2

[8] = system: C33A; assay: Primary qHTS to identify gynecologic anti-cancer compounds using libraries of approved drugs and bioactive compounds (AID 1345084); conditions: Gynecologic cancer cell panel viability, ATPlite luminescence, 48 h; series mostly up to 57.5 µM; further: on the % scale 0 is the no-effect control and ±100 the full control effect; nearly all actives have a fitted effect of over 55% in size
Method in brief: (§3)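 Cells, 1,000 per well, were allowed to settle for 16 h at 37 C before compound addition. Five concentrations were tested for 48 h, and viability was read by ATPlite luminescence after 15 min at room temperature.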

[9] = system: CAOV3; assay: as above; conditions: Gynecologic cancer cell panel viability, ATPlite luminescence, 48 h; series mostly up to 57.5 µM
Method in brief: as §3

[10] = system: CASKI; assay: as above; conditions: Gynecologic cancer cell panel viability, ATPlite luminescence, 48 h; series mostly up to 57.5 µM
Method in brief: as §3

[11] = system: Es-2; assay: as above; conditions: Gynecologic cancer cell panel viability, ATPlite luminescence, 48 h; series mostly up to 57.5 µM
Method in brief: as §3

[12] = system: HeLa; assay: as above; conditions: Gynecologic cancer cell panel viability, ATPlite luminescence, 48 h; series mostly up to 57.5 µM
Method in brief: as §3

[13] = system: Hek293T; assay: as above; conditions: Gynecologic cancer cell panel viability, ATPlite luminescence, 48 h, control line for the selectivity index; series mostly up to 57.5 µM
Method in brief: as §3

[14] = system: JEG-3; assay: as above; conditions: Gynecologic cancer cell panel viability, ATPlite luminescence, 48 h; series mostly up to 57.5 µM
Method in brief: as §3

[15] = system: OV90; assay: as above; conditions: Gynecologic cancer cell panel viability, ATPlite luminescence, 48 h; series mostly up to 57.5 µM
Method in brief: as §3

[16] = system: PA-1; assay: as above; conditions: Gynecologic cancer cell panel viability, ATPlite luminescence, 48 h; series mostly up to 57.5 µM
Method in brief: as §3

COc1cc(C(=O)OCC2=CCC3C(C(=O)O)=COC(O[C@@H]4O[C@H](CO)[C@@H](O)[C@H](O)[C@H]4O)C23)ccc1O (some centres not stated)
inactive: max response [1] -2.16% | max response [2] -8.64% | outcome [3] | outcome [4] | outcome [5] | outcome [6] inactive [at 17.4 µM] | outcome [7] inactive [at 17.4 µM] | Potency [8] | Potency [9] | outcome [10] | Potency [11] | Potency [12] | Potency [13] | Potency [14] | Potency [15] | Potency [16]

CNc1nc(C)nc(N[C@H]2CCC[C@@H](C(=O)NCc3ccc(C#N)cc3C(F)(F)F)C2)n1
inactive: outcome [1] | max response [2] -15.3% | outcome [3] | max response [4] -5.41% | outcome [5] | outcome [6] | outcome [7] | Potency [8] | Potency [9] | outcome [10] | Potency [11] | Potency [12] | Potency [13] | Potency [14] | Potency [15]

CC1(C)[C@H]2C[C@H](C/C=C\CCCC(=O)O)[C@@H](NC(=O)c3csc4ccc(O)cc34)[C@@H]1C2
inactive: max response [1] -1.76% | max response [2] 4.16% | outcome [3] | outcome [4] | outcome [5] | outcome [6] | outcome [7] | Potency [8] | Potency [9] | outcome [10] | Potency [11] | Potency [12] | Potency [13] | Potency [14] | Potency [15] | Potency [16]

CC1(C)C2CC[C@@]34CC(CC[C@H]3[C@]2(C)CC[C@@H]1O[C@@H]1O[C@H](CO)[C@@H](O)[C@H](O)[C@H]1O)[C@](C)(O)C4 (some centres not stated)
inactive: max response [1] -8.76% | max response [2] 0.264% | outcome [3] | max response [4] 8.52% | outcome [5] | outcome [6] inactive [at 17.4 µM] | outcome [7] inactive [at 17.4 µM] | Potency [8] | Potency [9] | outcome [10] | Potency [11] | Potency [12] | Potency [13] | Potency [14] | Potency [15] | Potency [16]

C[C@@H]1C[C@@H](O)[C@@]2(CO)C(CO)=CCC[C@@H]2[C@@]12C[C@@H](c1ccoc1)OC2=O
inactive: outcome [1] | max response [2] 4.88% | outcome [3] | max response [4] 4% | outcome [5] | outcome [6] | outcome [7] | Potency [8] | Potency [9] | outcome [10] | Potency [11] | Potency [12] | Potency [13] | Potency [14] | Potency [15] | Potency [16]

CC(O)C(=O)/C=C/C=C/C(=O)OC1C=C2COC(=O)C2(O)C2(C)CCCC(C)(C)C12 (configuration not stated)
inactive: max response [1] -6.23% | max response [2] 3.48% | outcome [3] | max response [4] 4.29% | outcome [5] | outcome [6] inactive [at 17.4 µM] | outcome [7] inactive [at 17.4 µM] | Potency [8] | Potency [9] | outcome [10] | Potency [11] | Potency [12] | Potency [13] | Potency [14] | Potency [15] | Potency [16]

NC[C@@H]1O[C@@H](O[C@@H]2[C@@H](O[C@@H]3O[C@H](CO)[C@@H](O)[C@H]3O)[C@H](O)[C@@H](N)C[C@H]2N)[C@@H](N)[C@H](O)[C@H]1O
inactive: outcome [1] | max response [2] -4.01% | outcome [3] | outcome [4] | outcome [5] | outcome [6] inactive [at 9.27 µM] | outcome [7] inactive [at 9.27 µM] | activity change, negative = cytotoxicity [8] 8.18% [at 11.6 µM] | activity change, negative = cytotoxicity [9] 0.692% [at 11.6 µM] | activity change, negative = cytotoxicity [10] 0.509% [at 11.6 µM] | activity change, negative = cytotoxicity [11] 6.5% [at 11.6 µM] | activity change, negative = cytotoxicity [12] 15.1% [at 11.6 µM] | activity change, negative = cytotoxicity [13] 17.2% [at 11.6 µM] | activity change, negative = cytotoxicity [14] 7.01% [at 11.6 µM] | activity change, negative = cytotoxicity [15] 0.365% [at 11.6 µM]

COc1ccccc1CN[C@H]1CCCN[C@H]1c1ccccc1
inactive: outcome [1] | max response [2] -1.91% | outcome [3] | max response [4] 1.76% | outcome [5] | outcome [6] | outcome [7] | Potency [8] | Potency [9] | outcome [10] | Potency [11] | Potency [12] | Potency [13] | Potency [14] | Potency [15] | Potency [16]

CCCCOc1nc(N)c2c(n1)N(Cc1cccc(CN3CCCC3)c1)CC(=O)N2
inactive: outcome [1] | max response [2] -3.01% | outcome [3] | max response [4] -3.08% | outcome [5] | outcome [6] | outcome [7] | Potency [8] | Potency [9] | outcome [10] | Potency [11] | Potency [12] | Potency [13] | Potency [14] | Potency [15] | Potency [16]
